These entries were drawn from the full list.
aSyn 5UTR act: Activators via SNCA 5'UTR binding, MLPCN; alpha-synuclein 5'UTR reporter, activators screen; activity score, % (tested at 7.5 µM), hits read low; 7.1% of 300,000 active; in the data active = activity score below about -60%
An asterisk follows results filed as active.

Results for Cc1cc2ncc(-c3ncc(C(F)(F)F)cc3Cl)cn2n1 ?
aSyn 5UTR act: 65

What do the screens show for `Cc1ccccc1CSc1nnc(-c2ccncc2)o1`?
aSyn 5UTR act: -86*

Results for Cc1cc(NC(=O)c2ccccc2F)ncc1NC(=O)c1cccs1 ?
aSyn 5UTR act: -63*

How did CCOC(=O)Cc1cc(-c2ccc(F)cc2)nc2ccc3ccccc3c12 do in these assays?
aSyn 5UTR act: -63*

What do the screens show for `COc1cccc(NC(=S)NN=C2CCCCCC2)c1`?
aSyn 5UTR act: -146*

What do the screens show for `Cc1ccc(OCC(=O)Nc2sc3c(c2C#N)CCC3)cc1`?
aSyn 5UTR act: -99*

What do the screens show for `CC(C)[C@H](NC(=O)c1cccc(S(=O)(=O)N2CCOCC2)c1)C(=O)Nc1nc2ccccc2s1`?
aSyn 5UTR act: -72*

How did Oc1[nH]c2ccccc2c1C=Nc1ccc2c(c1)OCCO2 do in these assays?
aSyn 5UTR act: -76*

How did COc1ccc(/C=C2\CN(Cc3ccccc3)C/C(=C\c3ccc(OC)c(O)c3)C2=O)cc1O do in these assays?
aSyn 5UTR act: 107

How did CCOc1ccc(-c2c(=O)n(OCc3ccc([N+](=O)[O-])cc3)c3ccccc3[n+]2[O-])cc1 do in these assays?
aSyn 5UTR act: -178*

What do the screens show for `Clc1ccc(/C=N\Nc2ccccc2)cc1`?
aSyn 5UTR act: -67*

What do the screens show for `CC1CCCCN1C(=O)CSc1nnc(-c2ccccc2F)o1` (configuration not stated)?
aSyn 5UTR act: -84*

Results for CCOC(=O)c1ccc(Nc2nc(=O)c3cccnc3s2)cc1 ?
aSyn 5UTR act: -133*

What do the screens show for `CSCCC(=O)Nc1ccc(C(C)=O)cc1`?
aSyn 5UTR act: -143*

How did Cc1cc(=O)[nH]c(N=N/C(=N/Nc2ccccc2C)c2ccccc2)n1 do in these assays?
aSyn 5UTR act: 82

How did COc1ccc(-c2oc3ccc(N4CCOCC4)cc3c2C#Cc2ccc(N)cc2)cc1 do in these assays?
aSyn 5UTR act: -92*

How did CCOc1ccc2nc(SCc3ccc(OC)cc3)sc2c1 do in these assays?
aSyn 5UTR act: -83*

How did CC1(C)C=Cc2cc3ccc(=O)oc3cc2O1 do in these assays?
aSyn 5UTR act: -111*

How did O=C(c1ccccc1)c1nc[nH]c1C(=O)Nc1ccccc1 do in these assays?
aSyn 5UTR act: -91*

What do the screens show for `O=C(c1cccs1)N1CCc2ccccc21`?
aSyn 5UTR act: -157*

Results for O=C(C[n+]1cc(-c2ccc(F)cc2)n2c1CCC2)Nc1nc(-c2ccccc2)cs1 ?
aSyn 5UTR act: -89*

How did O=C(CNC(=O)c1ccccc1O)N/N=C/c1cc(Br)ccc1OC(=O)/C=C/c1ccco1 do in these assays?
aSyn 5UTR act: 68

What do the screens show for `CC(=O)c1sc(NC(=O)c2ccccc2F)nc1-c1ccccc1`?
aSyn 5UTR act: -124*

What do the screens show for `Clc1ccc(-c2nnc(-c3ccccc3Cl)o2)cc1`?
aSyn 5UTR act: -82*

Results for COc1ccccc1C(=O)Nc1nnc(-c2ccc(F)cc2)s1 ?
aSyn 5UTR act: -132*

Results for O=C(NC(=S)Nc1ccc2c(c1)OCCO2)c1ccco1 ?
aSyn 5UTR act: -114*

What do the screens show for `O=[N+]([O-])c1cccnc1NCCc1c[nH]c2ccccc12`?
aSyn 5UTR act: -123*

What do the screens show for `O=C(Nc1ccc(F)cc1)Nc1ccc2c(c1)OCO2`?
aSyn 5UTR act: -109*

Results for Cc1cc(NC(=O)OC2CCCCC2)ccc1[N+](=O)[O-] ?
aSyn 5UTR act: -190*

Results for O=C(O)C(=O)/C(=C\c1cccc(Cl)c1)c1ccc2ccccc2n1 ?
aSyn 5UTR act: -80*

What do the screens show for `CC(C)(C)C(=O)Nc1nnc(SCc2cccc(F)c2)s1`?
aSyn 5UTR act: -174*

What do the screens show for `Cc1cccc(NC(=O)c2ccc(C(=O)c3ccccc3)cc2)n1`?
aSyn 5UTR act: -102*

What do the screens show for `O=C(CSc1ccccc1)NCCc1ccccc1`?
aSyn 5UTR act: -62*

What do the screens show for `COc1ccc(NC(=O)c2cc(-c3ccccc3Cl)on2)cc1OC`?
aSyn 5UTR act: -96*

How did CCOC(=O)Cc1csc(NC(=O)c2ccco2)n1 do in these assays?
aSyn 5UTR act: -162*

How did Cc1ncoc1C(=O)Nc1ccc2c(c1)OCCO2 do in these assays?
aSyn 5UTR act: -63*

Results for Cc1cc(C)c(S(=O)(=O)Nc2ccc3c4c(cccc24)CC3)c(C)c1 ?
aSyn 5UTR act: 106

What do the screens show for `O=c1oc(Nc2ccccc2Cl)nc2ccccc12`?
aSyn 5UTR act: -91*

How did Cc1c(C(=O)O)cccc1-c1ccc(/C=N/Nc2ccc(Br)cc2)o1 do in these assays?
aSyn 5UTR act: -145*

What do the screens show for `CCOc1ccc(NC(=S)NCc2nc3ccccc3[nH]2)cc1`?
aSyn 5UTR act: -69*

Results for Cc1ccc(N=C(c2cccs2)N2CCOCC2)cc1 ?
aSyn 5UTR act: -66*

How did O=[N+]([O-])c1cc(C(F)(F)F)ccc1Sc1ccc2ccccc2n1 do in these assays?
aSyn 5UTR act: -75*

What do the screens show for `Fc1cccc(/C=N/NC(=S)Nc2ccccc2Cl)c1`?
aSyn 5UTR act: -231*
